Experiment [1] deals with Death-associated protein kinase 1 (Homo sapiens) (UniProt P53355). Particulars: at 10 µM.
Experiment [2] has as its target Death-associated protein kinase 2 (Homo sapiens) (UniProt Q9UIK4). Particulars: at 1 µM.
Experiment [3] deals with T1, Serine/threonine-protein kinase DCLK2 (Homo sapiens) (UniProt Q8N568).
T1 sequence (whole entry): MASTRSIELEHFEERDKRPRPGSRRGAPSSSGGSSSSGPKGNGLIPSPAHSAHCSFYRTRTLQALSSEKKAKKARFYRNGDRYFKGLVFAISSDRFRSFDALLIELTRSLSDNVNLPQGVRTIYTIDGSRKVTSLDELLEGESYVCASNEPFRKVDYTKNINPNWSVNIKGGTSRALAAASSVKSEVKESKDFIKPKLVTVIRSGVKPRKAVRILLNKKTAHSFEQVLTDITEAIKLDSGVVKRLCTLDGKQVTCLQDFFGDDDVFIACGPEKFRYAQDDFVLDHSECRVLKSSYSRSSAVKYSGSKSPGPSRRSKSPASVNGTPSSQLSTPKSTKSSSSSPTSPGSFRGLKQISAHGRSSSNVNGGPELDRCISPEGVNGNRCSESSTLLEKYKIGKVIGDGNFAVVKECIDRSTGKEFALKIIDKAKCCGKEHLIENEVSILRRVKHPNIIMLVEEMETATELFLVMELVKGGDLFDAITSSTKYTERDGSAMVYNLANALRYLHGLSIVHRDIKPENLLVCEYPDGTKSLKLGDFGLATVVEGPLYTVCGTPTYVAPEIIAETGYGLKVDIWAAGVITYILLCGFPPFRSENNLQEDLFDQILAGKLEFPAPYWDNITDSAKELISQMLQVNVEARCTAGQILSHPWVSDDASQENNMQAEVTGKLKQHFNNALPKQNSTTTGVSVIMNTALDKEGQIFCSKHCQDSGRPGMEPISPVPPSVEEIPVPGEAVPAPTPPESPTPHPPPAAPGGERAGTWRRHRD
The conditions noted are these: at 1 µM.

For experiment [4], the target named is T1, Serine/threonine-protein kinase DCLK2 (Homo sapiens). The conditions noted are these: at 10 µM.
For experiment [5], the target named is T2, Discoidin domain-containing receptor 2 (Homo sapiens) (UniProt Q16832).
T2 sequence (whole entry): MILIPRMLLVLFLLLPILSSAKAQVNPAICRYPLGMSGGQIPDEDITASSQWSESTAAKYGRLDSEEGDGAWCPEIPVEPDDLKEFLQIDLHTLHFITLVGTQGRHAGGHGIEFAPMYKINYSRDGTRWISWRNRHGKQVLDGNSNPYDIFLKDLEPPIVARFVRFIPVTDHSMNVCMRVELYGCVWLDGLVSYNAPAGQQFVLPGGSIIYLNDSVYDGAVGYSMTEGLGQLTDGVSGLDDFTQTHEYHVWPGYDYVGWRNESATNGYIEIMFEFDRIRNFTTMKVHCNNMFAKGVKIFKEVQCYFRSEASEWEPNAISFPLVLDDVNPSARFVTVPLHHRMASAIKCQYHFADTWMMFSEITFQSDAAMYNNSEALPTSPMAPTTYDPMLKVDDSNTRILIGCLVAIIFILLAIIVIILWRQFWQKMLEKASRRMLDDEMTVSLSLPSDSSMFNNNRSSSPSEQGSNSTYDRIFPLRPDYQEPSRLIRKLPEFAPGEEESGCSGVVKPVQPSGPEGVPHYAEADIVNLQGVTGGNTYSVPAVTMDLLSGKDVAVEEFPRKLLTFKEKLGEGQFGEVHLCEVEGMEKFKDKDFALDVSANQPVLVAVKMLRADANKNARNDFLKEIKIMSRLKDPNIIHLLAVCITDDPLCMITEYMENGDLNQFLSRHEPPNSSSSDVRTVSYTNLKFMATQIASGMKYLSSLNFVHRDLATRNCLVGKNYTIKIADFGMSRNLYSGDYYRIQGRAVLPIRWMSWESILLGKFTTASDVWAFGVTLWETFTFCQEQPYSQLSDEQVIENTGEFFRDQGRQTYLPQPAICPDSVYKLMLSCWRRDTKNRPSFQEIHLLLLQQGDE
The conditions noted are these: at 1 µM.

Experiment [6] has as its target T2, Discoidin domain-containing receptor 2 (Homo sapiens). Particulars: at 10 µM.
In experiment [7] the target is T3, Myotonin-protein kinase (Homo sapiens) (UniProt Q09013).
T3 sequence (whole entry): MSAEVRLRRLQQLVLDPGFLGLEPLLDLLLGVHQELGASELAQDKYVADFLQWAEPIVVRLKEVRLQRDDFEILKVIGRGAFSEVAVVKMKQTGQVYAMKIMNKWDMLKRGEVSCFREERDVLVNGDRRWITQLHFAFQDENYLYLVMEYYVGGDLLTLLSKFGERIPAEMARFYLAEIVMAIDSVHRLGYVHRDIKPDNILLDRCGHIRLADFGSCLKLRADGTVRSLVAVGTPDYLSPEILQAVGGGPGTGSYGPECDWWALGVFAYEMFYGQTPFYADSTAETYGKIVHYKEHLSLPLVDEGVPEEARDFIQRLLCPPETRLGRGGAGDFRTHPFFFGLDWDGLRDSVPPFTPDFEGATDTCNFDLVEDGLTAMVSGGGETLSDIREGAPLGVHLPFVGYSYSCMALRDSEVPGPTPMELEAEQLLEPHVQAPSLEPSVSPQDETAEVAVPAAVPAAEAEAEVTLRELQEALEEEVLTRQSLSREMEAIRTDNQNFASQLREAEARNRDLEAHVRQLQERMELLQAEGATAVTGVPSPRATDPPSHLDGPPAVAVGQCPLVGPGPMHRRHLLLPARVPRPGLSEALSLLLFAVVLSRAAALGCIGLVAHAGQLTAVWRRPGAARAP
The conditions noted are these: at 1 µM.

Experiment [8] has as its target T3, Myotonin-protein kinase (Homo sapiens). The conditions noted are these: at 10 µM.
For experiment [9], the target named is T4, Serine/threonine-protein kinase 17A (Homo sapiens) (UniProt Q9UEE5).
T4 sequence (whole entry): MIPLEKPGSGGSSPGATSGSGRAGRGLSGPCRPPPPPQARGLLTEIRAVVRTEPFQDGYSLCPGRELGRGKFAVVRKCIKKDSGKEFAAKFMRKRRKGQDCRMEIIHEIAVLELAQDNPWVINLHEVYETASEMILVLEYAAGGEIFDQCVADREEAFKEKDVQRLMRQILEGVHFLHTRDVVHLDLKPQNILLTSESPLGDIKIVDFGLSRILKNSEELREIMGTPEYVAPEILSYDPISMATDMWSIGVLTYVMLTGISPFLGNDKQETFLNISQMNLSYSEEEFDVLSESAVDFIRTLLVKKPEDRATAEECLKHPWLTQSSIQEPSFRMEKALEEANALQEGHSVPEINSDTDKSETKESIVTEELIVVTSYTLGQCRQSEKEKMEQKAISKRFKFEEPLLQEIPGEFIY
The conditions noted are these: at 1 µM.

For experiment [10], the target named is T4, Serine/threonine-protein kinase 17A (Homo sapiens). Particulars: at 10 µM.
The target of experiment [11] is T5, Dual specificity tyrosine-phosphorylation-regulated kinase 2 (Homo sapiens) (UniProt Q92630).
T5 sequence (whole entry): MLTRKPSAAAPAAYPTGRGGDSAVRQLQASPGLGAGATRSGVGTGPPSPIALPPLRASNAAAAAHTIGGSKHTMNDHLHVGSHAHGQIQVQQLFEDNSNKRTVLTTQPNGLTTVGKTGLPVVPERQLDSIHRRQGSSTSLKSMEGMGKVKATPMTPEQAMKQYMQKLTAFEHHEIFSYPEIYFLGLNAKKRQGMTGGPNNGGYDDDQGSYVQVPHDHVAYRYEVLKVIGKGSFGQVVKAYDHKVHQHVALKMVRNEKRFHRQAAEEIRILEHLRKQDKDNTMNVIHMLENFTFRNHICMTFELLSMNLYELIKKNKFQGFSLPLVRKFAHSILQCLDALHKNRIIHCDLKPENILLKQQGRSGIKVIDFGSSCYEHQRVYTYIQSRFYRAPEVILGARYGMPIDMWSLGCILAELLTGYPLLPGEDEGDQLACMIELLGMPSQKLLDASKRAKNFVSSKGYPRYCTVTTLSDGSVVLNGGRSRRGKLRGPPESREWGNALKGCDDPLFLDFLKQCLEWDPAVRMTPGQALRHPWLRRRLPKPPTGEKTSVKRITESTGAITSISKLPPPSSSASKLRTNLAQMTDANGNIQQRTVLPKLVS
Particulars: at 1 µM.

For experiment [12], the target named is T5, Dual specificity tyrosine-phosphorylation-regulated kinase 2 (Homo sapiens). The conditions noted are these: at 10 µM.
Experiment [13] concerns the target T6, Ephrin type-A receptor 1 (Homo sapiens) (UniProt P21709).
T6 sequence (whole entry): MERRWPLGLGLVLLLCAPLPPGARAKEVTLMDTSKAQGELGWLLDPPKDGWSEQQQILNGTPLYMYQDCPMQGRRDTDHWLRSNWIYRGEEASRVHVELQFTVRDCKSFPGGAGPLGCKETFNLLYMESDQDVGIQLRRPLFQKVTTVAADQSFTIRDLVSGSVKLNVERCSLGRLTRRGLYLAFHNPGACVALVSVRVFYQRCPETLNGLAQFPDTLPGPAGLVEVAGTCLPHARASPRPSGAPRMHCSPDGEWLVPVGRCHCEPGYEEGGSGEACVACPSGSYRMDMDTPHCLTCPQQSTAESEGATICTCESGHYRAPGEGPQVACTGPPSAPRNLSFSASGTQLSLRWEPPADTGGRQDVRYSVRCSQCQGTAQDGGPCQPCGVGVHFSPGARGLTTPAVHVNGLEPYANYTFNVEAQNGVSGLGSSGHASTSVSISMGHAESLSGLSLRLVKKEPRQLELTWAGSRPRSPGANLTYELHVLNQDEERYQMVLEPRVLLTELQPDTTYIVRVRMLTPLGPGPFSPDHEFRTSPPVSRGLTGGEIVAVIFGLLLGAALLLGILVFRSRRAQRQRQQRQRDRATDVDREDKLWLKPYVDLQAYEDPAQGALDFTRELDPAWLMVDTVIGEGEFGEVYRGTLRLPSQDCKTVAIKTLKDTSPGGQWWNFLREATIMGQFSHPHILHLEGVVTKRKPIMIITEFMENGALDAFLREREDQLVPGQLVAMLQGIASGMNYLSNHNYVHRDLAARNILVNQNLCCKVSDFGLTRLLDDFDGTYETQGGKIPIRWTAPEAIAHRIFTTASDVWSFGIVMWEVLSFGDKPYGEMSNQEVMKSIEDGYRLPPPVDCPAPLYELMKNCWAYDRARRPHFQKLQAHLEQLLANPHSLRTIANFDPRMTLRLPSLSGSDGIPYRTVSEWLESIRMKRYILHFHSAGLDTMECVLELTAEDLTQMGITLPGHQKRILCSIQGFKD
The conditions noted are these: at 1 µM.

Experiment [14] deals with T6, Ephrin type-A receptor 1 (Homo sapiens). Particulars: at 10 µM.
For experiment [15], the target named is Ephrin type-A receptor 2 (Homo sapiens) (UniProt P29317). The conditions noted are these: at 1 µM.
The target is the same in experiment [16]. Particulars: at 10 µM.
Experiment [17] has as its target T7, Ephrin type-A receptor 3 (Homo sapiens) (UniProt P29320).
T7 sequence (whole entry): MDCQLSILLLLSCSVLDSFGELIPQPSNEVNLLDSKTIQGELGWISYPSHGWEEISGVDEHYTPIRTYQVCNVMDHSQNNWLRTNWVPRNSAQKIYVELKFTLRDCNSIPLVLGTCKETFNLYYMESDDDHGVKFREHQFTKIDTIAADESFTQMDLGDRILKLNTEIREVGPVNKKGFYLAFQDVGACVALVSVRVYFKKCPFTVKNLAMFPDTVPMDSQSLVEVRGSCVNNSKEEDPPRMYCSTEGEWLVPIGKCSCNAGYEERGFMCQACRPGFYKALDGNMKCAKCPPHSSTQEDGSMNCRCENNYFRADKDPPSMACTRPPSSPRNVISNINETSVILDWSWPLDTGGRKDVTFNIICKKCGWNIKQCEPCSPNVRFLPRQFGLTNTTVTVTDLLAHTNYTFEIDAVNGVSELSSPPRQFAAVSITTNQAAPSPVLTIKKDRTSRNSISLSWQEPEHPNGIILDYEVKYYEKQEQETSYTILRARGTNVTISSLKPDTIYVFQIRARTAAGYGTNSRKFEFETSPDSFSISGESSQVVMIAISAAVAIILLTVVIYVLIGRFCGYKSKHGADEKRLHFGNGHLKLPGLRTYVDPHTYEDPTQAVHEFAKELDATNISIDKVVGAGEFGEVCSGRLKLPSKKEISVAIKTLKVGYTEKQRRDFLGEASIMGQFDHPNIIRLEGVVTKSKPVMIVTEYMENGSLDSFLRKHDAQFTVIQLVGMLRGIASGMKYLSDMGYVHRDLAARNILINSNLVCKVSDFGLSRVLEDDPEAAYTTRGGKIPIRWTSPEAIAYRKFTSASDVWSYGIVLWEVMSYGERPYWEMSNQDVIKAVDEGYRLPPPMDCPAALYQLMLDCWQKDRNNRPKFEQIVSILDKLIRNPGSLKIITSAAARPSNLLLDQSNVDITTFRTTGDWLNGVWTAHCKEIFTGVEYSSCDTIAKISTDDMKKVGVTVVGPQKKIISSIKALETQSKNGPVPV
The conditions noted are these: at 1 µM.

In experiment [18] the target is Death-associated protein kinase 2 (Homo sapiens) (UniProt Q9UIK4). Particulars: at 10 µM.

Structures are written as SMILES.

The results in this text go back to ChEMBL document CHEMBL2218924, “A broad activity screen in support of a chemogenomic map for kinase signalling research and drug discovery” (Biochem J, 2013).

In general, residual activity refers to the signal under treatment as a percentage of the control signal.

Chain of Death-associated protein kinase 2 (Homo sapiens) (Q9UIK4 whole entry, looked up): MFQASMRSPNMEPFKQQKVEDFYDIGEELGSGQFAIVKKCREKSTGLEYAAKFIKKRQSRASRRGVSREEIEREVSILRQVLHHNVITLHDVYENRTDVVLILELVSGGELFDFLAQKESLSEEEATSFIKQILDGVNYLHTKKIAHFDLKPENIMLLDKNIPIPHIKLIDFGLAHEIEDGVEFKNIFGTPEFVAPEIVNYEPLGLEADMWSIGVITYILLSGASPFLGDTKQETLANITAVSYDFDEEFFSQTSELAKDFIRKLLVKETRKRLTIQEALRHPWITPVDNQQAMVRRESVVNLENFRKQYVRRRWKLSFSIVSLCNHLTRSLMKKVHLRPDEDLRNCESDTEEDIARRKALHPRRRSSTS
Chain of Ephrin type-A receptor 2 (Homo sapiens) (P29317 whole entry): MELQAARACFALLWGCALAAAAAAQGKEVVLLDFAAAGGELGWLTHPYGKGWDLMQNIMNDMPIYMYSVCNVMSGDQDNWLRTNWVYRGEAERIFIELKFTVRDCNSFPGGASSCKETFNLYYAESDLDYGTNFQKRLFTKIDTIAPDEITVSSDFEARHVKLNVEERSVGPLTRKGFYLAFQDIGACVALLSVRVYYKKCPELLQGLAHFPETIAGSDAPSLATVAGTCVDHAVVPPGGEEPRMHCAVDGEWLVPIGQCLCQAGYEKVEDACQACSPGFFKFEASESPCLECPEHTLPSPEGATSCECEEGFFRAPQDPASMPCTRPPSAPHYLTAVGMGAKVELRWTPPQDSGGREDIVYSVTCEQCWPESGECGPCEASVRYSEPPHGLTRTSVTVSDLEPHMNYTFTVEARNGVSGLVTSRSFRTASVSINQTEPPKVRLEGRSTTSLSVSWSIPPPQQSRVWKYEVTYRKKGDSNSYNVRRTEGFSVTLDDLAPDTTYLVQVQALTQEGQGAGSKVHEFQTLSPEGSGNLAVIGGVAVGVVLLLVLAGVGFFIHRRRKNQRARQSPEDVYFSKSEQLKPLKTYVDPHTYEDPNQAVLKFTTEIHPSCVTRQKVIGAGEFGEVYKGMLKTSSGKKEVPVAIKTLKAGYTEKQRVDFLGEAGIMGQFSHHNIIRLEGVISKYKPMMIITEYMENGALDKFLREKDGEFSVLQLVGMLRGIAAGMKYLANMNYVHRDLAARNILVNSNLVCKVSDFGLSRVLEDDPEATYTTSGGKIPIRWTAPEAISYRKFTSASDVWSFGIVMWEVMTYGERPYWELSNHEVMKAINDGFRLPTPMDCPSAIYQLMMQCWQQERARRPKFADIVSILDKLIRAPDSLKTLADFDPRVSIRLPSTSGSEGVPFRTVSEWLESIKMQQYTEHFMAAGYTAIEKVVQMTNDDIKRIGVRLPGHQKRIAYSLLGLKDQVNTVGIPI
Chain of Death-associated protein kinase 1 (Homo sapiens) (P53355 whole entry, looked up): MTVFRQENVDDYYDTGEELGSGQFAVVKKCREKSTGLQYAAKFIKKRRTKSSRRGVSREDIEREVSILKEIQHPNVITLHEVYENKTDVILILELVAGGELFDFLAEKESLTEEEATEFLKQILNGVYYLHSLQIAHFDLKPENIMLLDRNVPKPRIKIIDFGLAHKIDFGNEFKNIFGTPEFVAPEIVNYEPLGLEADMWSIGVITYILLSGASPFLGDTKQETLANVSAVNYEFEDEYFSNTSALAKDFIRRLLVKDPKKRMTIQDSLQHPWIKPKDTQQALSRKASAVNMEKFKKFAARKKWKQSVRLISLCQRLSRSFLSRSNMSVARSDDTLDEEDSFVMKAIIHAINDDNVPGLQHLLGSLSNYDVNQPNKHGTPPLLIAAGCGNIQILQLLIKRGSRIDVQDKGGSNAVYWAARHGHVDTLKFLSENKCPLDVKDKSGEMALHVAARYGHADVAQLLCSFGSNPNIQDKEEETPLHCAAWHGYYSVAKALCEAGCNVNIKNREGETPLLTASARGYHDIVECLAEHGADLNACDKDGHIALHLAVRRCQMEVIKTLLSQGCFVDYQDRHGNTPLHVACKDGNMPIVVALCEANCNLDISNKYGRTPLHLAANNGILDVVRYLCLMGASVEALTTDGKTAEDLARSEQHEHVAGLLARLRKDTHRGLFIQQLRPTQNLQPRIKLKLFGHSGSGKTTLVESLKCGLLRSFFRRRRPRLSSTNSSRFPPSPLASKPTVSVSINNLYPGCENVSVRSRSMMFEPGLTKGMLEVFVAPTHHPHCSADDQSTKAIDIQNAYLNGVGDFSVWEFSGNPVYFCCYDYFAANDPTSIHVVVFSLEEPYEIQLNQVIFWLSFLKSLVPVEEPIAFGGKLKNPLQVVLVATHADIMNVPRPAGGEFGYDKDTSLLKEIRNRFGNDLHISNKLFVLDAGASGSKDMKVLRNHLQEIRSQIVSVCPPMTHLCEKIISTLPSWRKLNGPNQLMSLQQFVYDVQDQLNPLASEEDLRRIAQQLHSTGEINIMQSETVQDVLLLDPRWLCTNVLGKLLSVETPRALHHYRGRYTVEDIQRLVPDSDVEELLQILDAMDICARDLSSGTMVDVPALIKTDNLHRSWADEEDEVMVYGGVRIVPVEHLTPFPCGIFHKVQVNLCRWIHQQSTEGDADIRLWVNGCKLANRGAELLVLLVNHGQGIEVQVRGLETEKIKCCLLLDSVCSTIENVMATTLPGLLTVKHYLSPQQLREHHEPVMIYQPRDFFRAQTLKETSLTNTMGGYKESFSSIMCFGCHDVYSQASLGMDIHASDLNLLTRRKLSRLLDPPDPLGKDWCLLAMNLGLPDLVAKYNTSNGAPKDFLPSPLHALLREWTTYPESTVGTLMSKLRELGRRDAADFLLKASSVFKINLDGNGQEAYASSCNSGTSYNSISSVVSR

For the compound `Nc1ncnc2c1c(-c1ccc(Oc3ccccc3)cc1)cn2C1CCCC1`, the residual activity came to 69% in experiment [1]; 101% in experiment [2]; 91% in [3]; 93% in experiment [4]; 105% in experiment [5]; 53% in [6]. The residual activity amounted to 127% in [7]; 127% in [8]; 110% in experiment [9]; 104% in experiment [10]; 91% in experiment [11]; 82% in [12]. The residual activity in [13] was 72%; in experiment [14], 18%; in experiment [15] it was 100%; in experiment [16], 55%; in experiment [17] it was 101%.
Consider `O=C(O)/C=C/c1cc(Br)c(Br)c(Br)c1Br`, for which the residual activity is 62% in experiment [1]; 91% in experiment [2]; 39% in experiment [18]; 98% in [3]; 68% in [4]; 93% in experiment [5]. In addition, the residual activity in experiment [6] is 95%; in experiment [7], 93%; in [8] it was 76%; in experiment [9], 79%; in [10], 39%; in [11], 92%. Also, the residual activity turned out to be 38% in experiment [12], 104% in [13], 91% in experiment [14] and 101% in experiment [17].
